PubChem BioAssay AID524 (The Scripps Research Institute Molecular Screening Center, 2006)
Out of some 65,000 compounds screened, about 95 (0.1%) were called active.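 How the source made its calls: active means inhibition above the screen-wide mean inhibition plus 3 SD (cut at about 21% in these data); inactive means the rest.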 This excerpt belongs to a sample that is enriched for actives.

The molecules below were run against cAMP-dependent protein kinase catalytic subunit alpha (Homo sapiens) (UniProt P17612) (assay: PKA catalytic subunit kinase inhibition – biochemical, ATP-depletion luminescence, Kemptide substrate, primary screen (AID 524)). Conditions: PKA Kemptide phosphorylation, Kinase-Glo ATP luminescence; at 6 µM; active compounds read high.

inhibition, inactive:
O=C(Nc1nc(-c2ccc3c(c2)OCO3)cs1)c1ccncc1 -1.3%
O=C(Nc1ccc(S(=O)(=O)N2CCCC2)cc1Cl)C1=COCCO1 -4.1%
NC(=O)CCCC1=NS(=O)(=O)c2ccccc2N1 5.7%
CCOC(=O)CN1CC23C=CC(O2)C(C(=O)Nc2ccc(F)cc2)C3C1=O (stereo not given) 2.5%
CCC(=O)N1CCN=C1SCc1ccc(F)cc1 3.7%
CN1CCc2c(sc3c2c(NCc2ccco2)nc2nnnn23)C1 4.3%
Cn1cccc1C(=O)NC(=O)COC(=O)Cc1coc2ccc3ccccc3c12 5.5%
CCc1ccc(CCC(=O)Nc2ccc(S(N)(=O)=O)cc2)o1 -0.9%
CCN1CCN(c2ncnc3c2oc2nc(C)c4c(c23)CC(C)(C)OC4)CC1 0.2%
CCN(c1ccccc1)S(=O)(=O)c1ccc(N)cc1 9%
O=C1c2ccccc2C(Nc2ccc3c(c2)OCCO3)N1Cc1ccco1 (stereo not given) -9.3%
CCOC(=O)C1CCN(C(=O)C2CCN(S(=O)(=O)CC)CC2)CC1 0.3%
CC1CCCCC1NC(=O)CSc1nnc(N)s1 (stereo not given) 5.7%
Cc1nc(N2CCN(c3ncccn3)CC2)c2oc3ccccc3c2n1 8.8%
CC(=O)Cc1nsc(NC(=O)c2ccc(COc3ccc(C)cc3)o2)n1 11.4%
CC(=O)Nc1ccc(-c2cn3cccnc3n2)cc1 3.9%
O=C(CSc1nc2ncccc2[nH]1)Nc1ccc2c(c1)OCCO2 -9.5%
O=C(Cc1cccs1)N1CCCC(c2nc(-c3ccc(S(=O)(=O)N4CCCC4)cc3)no2)C1 (stereo not given) 8.4%
O=S(=O)(NCc1ccc2c(c1)OCO2)c1cccc2nsnc12 5.1%
O=c1c2ccccc2nnn1CSc1nc2sc3c(c2c(=O)n1CC1CCCO1)CCC3 (stereo not given) 6.1%
Cc1ccc(-c2nc(COC(=O)c3c(C)noc3C)cs2)cc1 0.5%
O=C(NCC1CCCO1)C(C(=O)c1ccccc1)n1cc(Cl)ccc1=O (stereo not given) 1.8%
CCN(Cc1ccncc1)C(=O)c1cccc(S(=O)(=O)N2CCOCC2)c1 -8.8%
O=P(c1cccs1)(c1cccs1)c1cccs1 3.3%
COc1ccc(NC(=O)c2c(C)oc3c2CCCC3)cc1 4.6%
c1ccc(-c2oc3ncnc(N4CCOCC4)c3c2-c2ccccc2)cc1 7.5%
CCCc1nc2ccccc2c(=O)n1NC(=O)c1c(O)c2ccccc2[nH]c1=O 7.9%
CCC(C)n1[nH]c(=O)cc1N (stereo not given) -5.4%
CCOc1ccccc1Nc1nnc(SCc2ccc(C(=O)OC)o2)s1 4.4%
CCN(CC)CCN1C(=O)C(=O)/C(=C(/O)c2ccccc2)C1c1ccccc1F (stereo not given) -5.4%
Cc1cccc(N2CCN(C(=O)C3CCN(S(=O)(=O)c4cnc[nH]4)CC3)CC2)c1C 9.6%
COc1ccc(N=Cc2c(O)[nH]c3ccccc23)cc1OC 9.6%
CC1=NC2(CCCc3c2no[n+]3[O-])N(O)C1(C)C (stereo not given) -8%
N#C/C=C1\Sc2ccccc2C(=O)N1CC(=O)N1CCN(S(=O)(=O)c2ccccc2)CC1 6.8%
O=S(=O)(c1cccc(S(=O)(=O)N2CCC(n3nnc4ccccc43)CC2)c1)N1CCCCC1 8.1%
CC(C)C(C(=O)NC1CCCCC1)N(CC1CCCO1)C(=O)CNS(=O)(=O)c1ccc(F)cc1 (stereo not given) 4.8%
CCOC(=O)C1=C(C)NC(=O)N(C(C)=O)C1c1ccc(Cl)cc1 (stereo not given) 9.6%
CC(C)(C)c1ccc(C(=O)CSc2ncn[nH]2)cc1 7.8%
COc1ccc(CN2CC(C(=O)NCCN3CCN(c4ccccc4F)CC3)CC2=O)cc1 (stereo not given) -0.3%
O=C(Nc1nc2cc3c(cc2s1)OCCO3)c1cccc(S(=O)(=O)N2CCOCC2)c1 6.2%
CN(C(=O)c1ccccn1)c1nnc(-c2ccccn2)s1 -0.9%
CC1(C)Cc2cccc(OCC(=O)Nc3nccs3)c2O1 9.4%
COc1ccc2nc(NC(=O)c3ccc(Br)s3)sc2c1 -4.9%
CC(C)N(C(=O)Cn1c(SCC(=O)N2CCN(c3ccccc3)CC2)nc2ccccc21)C(C)C 7.5%
CCOC(=O)c1c(NC(=O)CSc2nnc(C)c(=O)[nH]2)sc2c1CCC2 0.8%
COc1cc2[nH]c(=S)n(CCN3CCCCC3C)c(=O)c2cc1OC (stereo not given) -5%
Cc1ccc(-n2nc3c(c2NC(=O)CCC2CCCCC2)CS(=O)C3)cc1 (stereo not given) -4.5%
Cc1nc(NC(=O)C23CCC(C)(C(=O)O2)C3(C)C)sc1C (stereo not given) 1.8%
Cc1ccccc1-n1nnc2c(=O)oc3ccccc3c21 7.5%
CCOC(=O)C(CC)Sc1ncnc2c1nnn2-c1ccc(F)cc1 (stereo not given) 11.3%
O=S(=O)(NCc1cccnc1)c1ccc(Br)s1 -2.9%
Brc1cccc(-c2nnc3n2CCC3)c1 0.9%
CCOCC(=O)Nc1cc(OC)c(Cl)cc1OC 5.6%
O=C(NCCC1=CCCCC1)C1CCN(Cc2cnn(-c3ccccc3)c2-n2cccc2)CC1 6.6%
COc1ccc(C2/C(=C(/O)c3ccc(OC(C)C)cc3)C(=O)C(=O)N2CCCN2CCOCC2)cc1 (stereo not given) 3.6%
Cc1nc(SC(C)C)[nH]c(=O)c1Cc1ccccc1 5.4%
Cn1c(=O)c(C(=O)Nc2ncccn2)c(O)c2ccccc21 -3.8%
O=C(C1CC1)N1CCN=C1SCc1ccc(Cl)cc1 6.8%
COC(=O)CCSc1nccn1Cc1ccccc1 1.3%
CCOc1ccc(NC(=O)CSc2nc3c(c(=O)n2-c2ccccc2OC)SCC3)cc1 -2.3%
O=C(NCCCNCc1ccccc1)c1ccc(/C=N/O)nc1 9.9%
Cc1nc(C)c(C(=O)Nc2cccc(C)c2C)o1 -2.6%
O=C1c2ccccc2C(=O)N1c1ccccc1S(=O)C(F)(F)F (stereo not given) -0.9%
O=S(=O)(Nc1nccs1)c1ccc2c(c1)OCCO2 6.4%
CCn1ncc(C2=NOC(C(=O)N3CCN(c4ccccc4)CC3)C2)c1C (stereo not given) 11.5%
O=C(Nc1cnccn1)c1cccnc1 9%
O=C(CSc1nnc(-c2ccccn2)n1-c1ccccc1)Nc1ccc2c(c1)OCO2 5.1%
Cc1ccccc1-n1c(SCC(=O)NCc2cccs2)nnc1-c1ccncc1 11.7%
COc1ccc(OC)c2sc(NC(=O)C3COc4ccccc4O3)nc12 (stereo not given) 5.1%
Cc1cc(C)cc(NC(=O)N2CCC(NC(=O)c3ccc(F)cc3)CC2)c1 5.9%
COc1ccc(-c2cc3ccc(OCc4nn[nH]n4)cc3oc2=O)cc1 6.3%
Cc1nnc(SCC(=O)NCc2cccs2)[nH]c1=O 12.3%
CC1(C)CC(=O)C(C=NCc2cccnc2)=C(O)C1 7%
Cn1c(=NC(=O)c2cnccn2)sc2ccccc21 5%
Cc1cccc(-n2c(Cc3cc(=O)[nH]c(=O)[nH]3)nnc2SC(C)C)c1 -8.8%
COc1ccccc1N1CCN(C(=O)c2cn(-c3ccccc3)nc2-c2cccnc2)CC1 -9.3%
O=C(Oc1ccccc1)c1ccc2nccnc2c1 18.8%
O=C(Nc1cccnc1)c1noc2c1CCCCC2 -2.8%
COc1cc(-n2c(C)nc3cc(C(=O)NCc4ccco4)ccc32)cc(OC)c1OC 5.2%
CS(=O)(=O)N(CC(=O)N1CCOCC1)c1ccc2c3c(cccc13)CC2 10.1%
CC(=O)NC1CC2CCCC(C1)N2CC(=O)Nc1ccccc1 (stereo not given) 6%
COc1cccc(Nc2nnc(SCC(=O)N3CC(C)OC(C)C3)s2)c1 (stereo not given) 6%
O=C1NC(c2cc3c(cc2Cl)OCO3)Oc2ccccc21 (stereo not given) -12.4%
COCCCNC(=O)c1ccc(CNS(=O)(=O)c2ccc(NC(C)=O)cc2)cc1 -2.5%
CC(=O)Nc1ccc(S(=O)(=O)NCCc2ccccc2)cc1 2.1%
CCOC(=O)CN1C(=O)C(O)(CC(=O)c2ccccn2)c2ccccc21 (stereo not given) 10.4%
Cc1ccc(S(=O)(=O)N2CCC(C(=O)N[C@@H](C)C(=O)NCc3ccccc3)CC2)cc1 1.2%
CSc1ccc(NC(=O)N2CC(C)OC(C)C2)cc1 (stereo not given) 10.1%
C=CCNC(=O)C12CC3CC(C1)CC(C(=O)NCC=C)(C3)C2 -3.4%
Cc1ccc(Cc2cncc(O)c2)cc1S(=O)(=O)O -3.1%
Cc1ccc(S(=O)(=O)N2CCN(Cc3cccc(C)c3O)CC2)cc1 6.3%
CCCCCN(C(=O)NC(=O)Nc1ccccc1OC)S(C)(=O)=O 8.1%
O/N=C(\c1ccc2c(c1)OCCO2)C1CCCCC1 -0.4%
COc1cc(Cl)c(S(=O)(=O)n2cnc(C)c2)cc1Cl 4.9%
O=C(O)Cc1ccc(NC(=O)C2CCCCC2C(=O)O)cc1 (stereo not given) 9.2%
CC(=O)Nc1cc2ccc(OC(C)=O)cc2oc1=O 5.7%
Cc1ccc2c(c1)C(O)(CC(=O)c1cccnc1)C(=O)N2 (stereo not given) 6%
Cc1cc(C)cc(NC(=O)C2CCN(c3nc(C)cc(C)n3)CC2)c1 6.7%
Cc1ccc2c(c1)sc1ncc(NC(=O)c3ccccc3)c(=O)n12 -1.3%
Cc1cc(C)c2nc(SCCC#N)nc(C)c2c1 5.1%
